According to the supplement of paper PMC4723716:

System: Plasmodium falciparum NF54 gametocytes
Assay: viability index relative to DMSO control (fraction); higher = less gametocyte killing
Details: gametocyte stage: Stage V viability index; 12.5 µM; incubation time: 72 h
In short: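 The viability index was calculated as the gametocyte particle count over the plate mean of solvent-only wells. For this, P. falciparum NF54 gametocytes of every stage (I–V) were held with compound at 12.5 µM for 72 hr at 37°C under low oxygen in 384-well plates. MitoTracker Red CMXRos staining for 20 min was followed by transfer of 5 µl into 40 µl of 500 nM dye in serum-free medium, with three fields imaged after 30 min.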

Structure (SMILES)	viability index
COc1cccc(Cn2c(Oc3ccccc3)nc3c2c(=O)n(C)c(=O)n3C)c1	1.16
COc1ccc(NC(=O)C2c3ccccc3C(=O)N(CC(C)C)C2c2cccs2)cc1Cl (centres undefined)	0.11
COc1cc2cc(C(=O)Nc3ccccc3)c(N)nc2cc1OC	0.758
CC(=O)c1ccc(NC(=O)CSc2nc(-c3ccccc3Cl)ns2)cc1	0.584
O=C(c1ccccc1F)N(Cc1ccc(Cl)cc1)c1ccccn1	0.967
CCN(CC)c1cc(C)c2cc(NC(=O)c3cccc(OC)c3)ccc2n1	1.01
CCCN(CCC)CCCNC(=O)c1cc2c(-c3ccc(OC)c(OC)c3)nn(C)c2s1	0.868
COCCNC(=O)c1ccc(OC2CCN(Cc3ccc(F)c(F)c3)CC2)c(Cl)c1	0.901
O=C(Nc1ccc(-c2nc3cc4ccccc4cc3[nH]2)cc1)c1cccc(Br)c1	0.909
CC(C)c1ccc(CNCC(O)c2ccccc2)cc1 (centres undefined)	0.648
COc1ccc(C2=C(c3ccc(OC)cc3)C3(c4ccccc4)C(=O)C2(c2ccccc2)C2C(=O)N(c4ccc(C)cc4)C(=O)C23)cc1 (centres undefined)	0.967
COc1cccc(C2(C)Nc3ccccc3-c3nc4ccccc4n32)c1 (centres undefined)	0.154
CCOc1ccc2nc(C)cc(Nc3ccc(Br)cc3)c2c1	0.818
Cc1ccc(C)c(Cn2c(N3CCC(C(=O)NCc4cccs4)CC3)nc3ccccc32)c1	0.221
COc1cccc(C(=O)Nc2ccc(-c3nc4ccccc4[nH]3)cc2)c1	0.883
CCOC(=O)C1CCN(C(=O)CN2C(=O)c3ccccc3C2c2c[nH]c3ccccc23)CC1 (centres undefined)	1.18
O=C1c2ccccc2-c2nnc(-c3ccc(Br)cc3)cc21	0.87
Oc1c2c(nc3ccccc13)CCCC2	0.961
CCCCCCc1cc2cc(-c3nc4ccccc4[nH]3)c(=Nc3ccccc3C)oc2cc1O	0.506
O=C(NC(c1ccccc1)c1ccc2cccnc2c1O)c1ccccc1 (centres undefined)	0.0769

Structure (SMILES)	viability index
COc1cc(C(=O)ON=C(N)Cc2cccc3ccccc23)cc(OC)c1OC	0.0909
CCOC(=O)C1(Cc2ccccc2)CCN(Cc2cccc(OC)c2O)CC1	0.649
O=C(O)C1Cc2c([nH]c3ccccc23)C(c2ccc(Cl)cc2Cl)N1 (centres undefined)	0.967
Cc1ccc(C)c(-c2csc(Nc3ccc(C)c(C)c3)n2)c1	0.558
CCc1ccc(Nc2cc(C)c3ccc(O)cc3n2)cc1	0.945
COc1ccc(-c2nonc2NC(=O)c2cccc(C)c2)cc1OC	0.571
CCN1CCN(c2c(C(=O)c3ccccc3)cnc3cc(OC)c(OC)cc23)CC1	0.909
CCCOCc1cc(CN2CCN(c3cccc(Cl)c3)CC2)c(O)c2ncccc12	0
CCOc1ccc2nc(C)cc(Nc3ccc(N(C)C)cc3)c2c1	0.857
Cc1ccc(Cn2c(N3CCC(C(=O)NCc4cccs4)CC3)nc3ccccc32)cc1	0.308
CC1CCN(Cc2ccc(NC(=O)c3cc4ccc5cccnc5c4[nH]3)cc2)CC1	0.769
Cc1cccc(-n2ncc3c(=O)[nH]c(-n4nc(C)cc4NC(=O)c4cc5ccccc5o4)nc32)c1	0.791
CCOc1cc2c(cc1OCC)C(c1cc(Cl)ccc1O)NCC2 (centres undefined)	0.675
COC(=O)c1ccc(Cl)c2c1C1C=CCC1C(c1cccc3ccccc13)N2 (centres undefined)	0.883
O=C(Nc1ccc(N2CCCCC2)c(Cl)c1)c1ccc(Br)o1	0.978
CN(C)c1ccc(-c2nc3cc(N)ccc3[nH]2)cc1	0.725
COc1ccc2nc(C)cc(Nc3ccccc3O)c2c1	0.912
COc1cccc(Nc2nc(N)c3ccccc3n2)c1	0.649
O=C(CSc1ccc2nnc(-c3cccc(F)c3)n2n1)Nc1ccc2c(c1)OCO2	1.37
